93 compounds from PubChem BioAssay AID1878 (Sanford-Burnham Center for Chemical Genomics, 2009) can be followed below.

The structures appear in SMILES notation. Among all 1,000 compounds or so, about 200 (20%) were called active. Not all results are given here. Measured potencies and affinities stand elsewhere. Unmarked numbers belong to inactive results. No stated cut-off is given here; in the data, active means inhibition above about 55%; inactive means the rest.

Dual specificity protein phosphatase 3 (Homo sapiens), sequence (P51452 whole entry, looked up): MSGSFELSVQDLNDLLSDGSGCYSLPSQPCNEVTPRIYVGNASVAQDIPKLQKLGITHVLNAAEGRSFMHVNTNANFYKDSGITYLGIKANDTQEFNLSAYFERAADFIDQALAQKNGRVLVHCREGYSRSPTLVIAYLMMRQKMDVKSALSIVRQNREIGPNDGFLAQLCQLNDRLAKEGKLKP

The assay concerns the target Dual specificity protein phosphatase 3 (Homo sapiens) (UniProt P51452). Briefly: VHR1 phosphatase inhibitors, biochemical (AID 1878). Particulars: recombinant VHR phosphatase, fluorogenic substrate; at 13.3 µM; stronger effect = higher value.
The term inhibition denotes the relative decrease from the control value, in per cent. For `Cc1ccc(NC(=O)NC(=O)CN2CCN(c3ccc(O)cc3)CC2)c(C)c1`, the inhibition was -13.5%.

For `CN(C)c1ccc(NS(=O)(=O)c2cc3c4c(c2)CC(=O)N4CCC3)cc1`, the inhibition is -8%.

As for `C/C(=N\NC(=O)C1CCCC1)c1ccc(Cl)cc1`, the inhibition was 3.5%. Then `CCOC(=O)C1CCCN(CC(=O)Nc2nccs2)C1` (stereo not drawn), with 23.9%; and `O=S(=O)(NC(=NCc1ccccc1)c1ccccc1)c1ccccc1`, with -7.7%; and `CCOC(=O)C1=C(N)n2c(s/c(=C\c3ccncc3)c2=O)=C(C(=O)OCC)C1c1ccncc1` (stereo not drawn), with 39.4%. Regarding `COc1ccc2c(c1)C(=NNC(=O)c1ccccn1)c1cc(OC)ccc1-2`, the inhibition was 99.3% (active).

Regarding `Cc1ccc(S(=O)(=O)N(C)C)cc1NC(=S)N(C)C1CCN(C)CC1`, the inhibition is -3.6%. The result for `CC1=CC(=C2C=CC(=O)C=C2)C=C(C)N1C` reads 4.7%; that for `COc1ccc(/C=C2\SC(=S)N(CCC(=O)Nc3cccc(C(=O)O)c3)C2=O)cc1`, 86.4% (active). Then `Cc1ccc(CNc2ccc(N3CCOCC3)c(Cl)c2)cc1`, with 8%; and `CS(=O)(=O)C1=NSC2=NC(=O)/C(=C\c3cccn3-c3ccc(Cl)cc3)C(=N)N21`, with 86.4% (active); and `CCC1CCCCN1CCCNC(=O)CS(=O)Cc1nc(-c2ccc(OC)c(OC)c2)oc1C` (stereo not drawn), with 15.7%. Turning to `CCC1CN(C(=O)NCc2ccc(F)cc2)c2ccccc2O1` (stereo not drawn), the inhibition was 7.8%. The result for `c1ccc(-c2ccnc3nc(N4CCN(c5ccccc5)CC4)nn23)cc1` reads 19%; that for `S=C(c1ccc(OCc2ccccc2)cc1)N1CCCC1`, 7.3%. Regarding `CCC(=O)NC1=C(Nc2ccc(N)cc2)C(=O)c2ccccc2C1=O`, the inhibition was -7.2%. The result for `Cc1cc2nc3s/c(=C/c4ccc(-c5ccccc5C(=O)O)o4)c(=O)n3c2cc1C` reads 74.7% (active). Then `Cc1ccc(-c2nn3c(C)nnc3s2)cc1NC(=O)c1ccc(-c2ccc(Cl)cc2Cl)o1`, with 99.7% (active); and `Cc1ccc(CC(=O)NC2CCN(C)CC2)cc1`, with 21.9%. The result for `CN(C(=O)COC(=O)c1cc(F)c(F)cc1Cl)c1ccccc1` reads -7.5%.

`Cc1c(Cl)cccc1NC(=O)c1cccc(OC(F)F)c1`: the inhibition was 29.2%.

Regarding `COc1ccc(Nc2nc(-c3sc(C)nc3C)cs2)c(OC)c1`, the inhibition is 23%.

Consider `CCN1CCN(CCCNC(=O)CS(=O)(=O)Cc2nc(-c3ccccc3C)oc2C)CC1`, for which the inhibition is -9.5%.

`O=C(CSc1n[nH]c(-c2ccccc2O)n1)NC1CCCCC1`: the inhibition was 2.6%. Then `COc1ccc(OC)c2c(C)cc(C)nc12`, with -3.6%. As to `Cc1ccc(S(=O)(=O)N(C)CC(=O)OCC(=O)NC(=O)NC(C)C)cc1`, the inhibition was -21.6%.

On to `COc1cc(N=Cc2c(CO)cnc(C)c2O)cc(OC)c1OC`, for which the inhibition is -8.3%. Then `O=[N+]([O-])CC(c1ccc(F)cc1)c1c[nH]c2ccccc12` (stereo not drawn), with -0.1%; and `Cc1cc(NC(=O)CCSc2ccc(Cl)cc2)no1`, with 2.1%.

Consider `CC(NC(=O)COc1ccc(/C=N/NC(=O)CO)cc1)c1ccccc1` (stereo not drawn), for which the inhibition is 1.2%.

With `COc1ccc(C(=O)CCC(=O)Nc2ccc(N3CCCCC3)cc2)cc1OC`, the inhibition is -1.2%.

`O=C(CNS(=O)(=O)c1cccc(Br)c1)NCC1CCCCC1`: the inhibition was 11.2%. As for `Cc1ccc(CSc2nnc(-c3ccco3)n2N)cc1`, the inhibition was 3.5%. The result for `CCC(N)Cc1c[nH]c2ccccc12` (stereo not drawn) reads 14.4%; that for `O=C(O)CCN1C(=O)/C(=C/c2cn(-c3ccccc3)nc2-c2cccs2)SC1=S`, 98% (active); that for `CNC1(C(N)=O)CCNCC1`, -8.1%. The result for `Cn1c(SCC(=O)c2ccc3c(c2)Cc2ccccc2-3)nnc1-c1ccccc1` reads 83.7% (active); that for `CCN1CCN(CCCNC(=O)CN2C(=O)c3cccnc3Oc3ccc(Cl)cc32)CC1`, 14%. The result for `COc1cccc(CNC(=O)CCNS(=O)(=O)c2ccc3c(c2)oc(=O)n3C)c1` reads -4.6%; that for `COC(=O)c1ccccc1NC(=O)c1cc2ccccc2o1`, 12.8%; that for `O=C(O)C(CCCCNS(=O)(=O)c1ccc(F)cc1)NS(=O)(=O)c1ccc(F)cc1` (stereo not drawn), -6.2%. Take `Cc1cc(C)c(S(=O)(=O)Cc2ccccc2)c(Cl)n1`: the inhibition was 7.3%.

Turning to `Cn1c(CNC(=O)CCNC(=O)c2cccc(Br)c2)cc(=O)n(C)c1=O`, the inhibition was -19.2%. For the compound `COc1ccc(C(=O)N2CCCCCCC2)cc1OC1CCN(C(C)C)CC1`, the inhibition was -3.1%. With `O=C(CCCCCN1C(=O)[C@@H]2Cc3ccccc3CN2C1=O)Nc1ccccc1F`, the inhibition is 11%. Then `CN(C)c1ccc(N2C(=NC(=O)C3CCCO3)SC3CS(=O)(=O)CC32)cc1` (stereo not drawn), with 10.7%; and `COC(=O)c1ccc(CN2CCCC(CNC(=O)Cc3ccc(OC)cc3)C2)cc1` (stereo not drawn), with -1%. The result for `O=C(O)CCCN1C(=O)c2ccccc2Sc2ncccc21` reads 2.1%; that for `CCN(CC)c1ccc(NS(=O)(=O)c2ccc(-c3ccc(=O)[nH]n3)o2)c(C)c1`, -2.9%; that for `COc1cc(/C=N/NC(=O)c2ccc3c(c2)OCO3)ccc1O`, -2%. In the case of `COC(=O)c1cc(S(=O)(=O)NCCN2CCN(c3ccccc3F)CC2)c[nH]1`, the inhibition is 17.5%. The result for `O=C(Cc1ccccc1)Nc1ccc(C(=O)Nc2ccc(O)cc2)cc1` reads 1.2%. As for `Cc1oc(-c2ccc(Cl)cc2)nc1CS(=O)CC(=O)NCCN1CCCCCC1` (stereo not drawn), the inhibition was -27.9%. Then `N#Cc1c(N2CCCC2)nc(N)c2c(N)nc(N3CCCC3)cc12`, with 78.3% (active); and `O=C(NC(=S)Nc1ccccn1)c1ccc(-c2ccccc2)cc1`, with 0.9%; and `CCn1c(SCC(=O)N2CCOCC2)nc2c(c1=O)SC(C)C2` (stereo not drawn), with -2.5%. As for `CCN1CCN(Cc2nnc(-c3ccc(C)cc3)o2)CC1`, the inhibition was -3.3%. Consider `CCCN1C2CCCC1CC(NC(=O)NC13CC4CC(CC(C4)C1)C3)C2` (stereo not drawn), for which the inhibition is 25.2%. As for `CN1CCN(Cc2nc3ccccc3n2C)CC1CCO` (stereo not drawn), the inhibition was -0.8%. Then `O=C(Cn1c(=O)c2c3c(sc2n(Cc2ccccc2)c1=O)CCCC3)NCCO`, with -0.2%; and `Cc1ccc(NC(=S)c2ccc3ccccc3n2)c(C)c1`, with 5.5%; and `Cc1ccc(CNCc2ccco2)cc1`, with -2.3%. Take `CCOc1ccc(CNC(=O)c2cccc(NC(=O)C3=C(C)OCCS3)c2)cc1`: the inhibition is 5.4%. Consider `O=c1[nH]c2ccc(NS(=O)(=O)c3ccc(F)c(Cl)c3)cc2[nH]1`, for which the inhibition is -7.2%. Then `CC(C)N(C)Cc1nnnn1CC(=O)N(C)Cc1ccc(F)cc1`, with 0.7%. For `COc1cc(C(C)=O)ccc1OCC(O)CN1CCN(c2ccc(F)cc2)CC1` (stereo not drawn), the inhibition is -0.4%.

Regarding `CN(Cc1ccccc1)C(=O)COC(=O)COc1ccc(C#N)cc1`, the inhibition is -2.2%. The result for `Cc1ccccc1N1C(=O)C2ON(c3ccccc3)C(c3ccncc3)C2C1=O` (stereo not drawn) reads -3.4%; that for `O=C(Cn1c2ccccc2c2nc3n(c(=O)c21)CCS3)N1CCCC1`, -3.8%; that for `Cc1ccccc1NC(=O)c1cccc(NC(=O)c2ccco2)c1`, -9.7%. Take `Cc1ccc(S(=O)(=O)N(C)C)cc1NC(=O)COC(=O)/C=C/c1cnc2ccccc2n1`: the inhibition was 10.1%. As to `C/C(=N\NC(=O)CNC(=O)c1cccc(F)c1)c1ccc2ccccc2c1`, the inhibition was 1.1%. The result for `Cc1ccc(C(C(=O)NC2CCCC2)N(Cc2ccc(F)cc2)C(=O)c2snc(C(N)=O)c2N)o1` (stereo not drawn) reads 10.6%; that for `N=C1/C(=C\c2ccc(-c3ccc(C(=O)O)cc3)o2)C(=O)N=C2SC=C(c3ccccc3)N12`, 97.1% (active); that for `CS(=O)(=O)/C(C#N)=C/c1cccn1S(=O)(=O)c1ccccc1`, -10.1%. The result for `CCCc1c(C(=O)N/N=C(\C)CCc2ccccc2)nnn1-c1nonc1N` reads 1.7%; that for `CC1(C)CC(NC(=O)C(c2ccccc2)c2ccccc2)CC(C)(C)N1`, 24%; that for `CN(C)c1nc(-c2ccccc2)c2cc(Cl)ccc2n1`, 9%. Then `Cc1ccc(C(=O)O)cc1-c1ccc(/C=C2\SC(=O)N(CC(=O)Nc3ccccc3)C2=O)o1`, with 45.6%. `CCOC(=O)NN=C1CCC(c2ccccc2)CC1` (stereo not drawn): the inhibition is -4.2%.

Take `Cc1nn(CC(=O)NCCCN2CC(C)CC(C)C2)c(=O)c2cccn12` (stereo not drawn): the inhibition was -10.3%. Then `CCN1CCN(C(CNS(=O)(=O)c2ccc(OC)c(C)c2)c2cccnc2)CC1` (stereo not drawn), with -7.5%; and `Cc1ccc(N=Nc2cc(C)ccc2O)c(C)c1`, with 0.1%; and `O=C(N/N=C/c1cccc([N+](=O)[O-])c1)c1cc2c(ccc3ccccc32)o1`, with 98% (active). On to `CCOc1cc(/C=N/NC(=O)c2ccc(-c3csc(Nc4ccc(C)cc4)n3)cc2)ccc1OCC(=O)O`, for which the inhibition was 75.5% (active). Then `COc1cccc(-c2nc(CS(=O)(=O)CC(=O)NCCCN3CC(C)CC(C)C3)c(C)o2)c1` (stereo not drawn), with -0.7%; and `Cc1ccc(N(C(=O)c2snc(C(N)=O)c2N)C(CC(C)C)C(=O)NC2CCCC2)cc1` (stereo not drawn), with 0.9%; and `Oc1ccc(/C=N/Nc2ncc(Cl)cc2Cl)cc1`, with 14.3%. With `CN(C)C(CNC1CC(C)(C)NC(C)(C)C1)c1cccc(F)c1` (stereo not drawn), the inhibition was 12.5%. Regarding `Nc1ccc(C(=O)N(CCO)CCO)cc1`, the inhibition was 4.4%. Then `O=C(CSc1nnc(-c2ccccc2)o1)c1ccc2c(c1)OCCO2`, with -8.7%. Regarding `Cc1ccc(NC(=O)Nc2nnc(-c3ccncc3)s2)cc1C`, the inhibition is 94.2% (active).
